Laboratory results published in PubChem BioAssay AID2490 (National Center for Advancing Translational Sciences (NCATS), 2010).
Active and inactive are the calls of the source. Calls follow the shape of the full dose curve.

What follows are molecules tested against Thyroid hormone receptor beta (Homo sapiens) (UniProt P10828) (assay: Secondary Confirmation Assay for Inhibitors of the Interaction of Thyroid Hormone Receptor and Steroid Receptor Coregulator 2, Texas Red Fluoroprobe). Conditions: TRb LBD / Texas Red SRC2 peptide fluorescence polarization.
Thyroid hormone receptor beta (Homo sapiens), sequence (P10828 whole entry, looked up, the tested form may be a part): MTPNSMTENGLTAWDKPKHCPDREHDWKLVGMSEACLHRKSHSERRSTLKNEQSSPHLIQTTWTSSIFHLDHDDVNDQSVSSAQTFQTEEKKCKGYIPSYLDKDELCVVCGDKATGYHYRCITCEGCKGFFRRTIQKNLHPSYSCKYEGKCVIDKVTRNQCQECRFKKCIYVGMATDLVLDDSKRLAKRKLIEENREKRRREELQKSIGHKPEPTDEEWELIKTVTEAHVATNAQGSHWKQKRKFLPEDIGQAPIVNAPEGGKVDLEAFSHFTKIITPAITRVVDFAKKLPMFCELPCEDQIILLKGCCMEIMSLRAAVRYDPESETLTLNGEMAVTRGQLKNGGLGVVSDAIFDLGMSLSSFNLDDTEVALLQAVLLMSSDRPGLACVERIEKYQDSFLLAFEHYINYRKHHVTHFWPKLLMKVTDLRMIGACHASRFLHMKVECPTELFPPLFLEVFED
Text: NIH Molecular Libraries Probe Production Network [MLPCN] NIH Chemical Genomics Center [NCGC] MLPCN Grant: DK058080 Assay Provider: R. Kip Guy, St. Jude Children's Research Hospital NCGC Assay Overview: Thyroid receptor (TR) regulates many homeostatic processes including basal metabolism, cardiovascular function, body weight, and lipid trafficking. TR modulators are potential therapeutics for obesity and hyperlipidemias but current thyroid analogs have undesirable side effects, particularly cardiac stimulation. To identify inhibitors that specifically prevent the interaction of TR with the steroid receptor coregulator 2 (SRC2), a fluorescence polarization assay was screened (Arnold et al., 2006). This assay detects the interaction of the ligand-binding domain of human TRb with a Texas Red labeled SRC2 peptide, corresponding to a 20 amino acid region of the nuclear receptor interaction domain. Small molecule inhibitors that block the interaction of TR and SRC2 are detected by a decrease in fluorescence polarization.
NCGC Assay Protocol Summary: Twenty uL/well 0.6 uM TRb and 20 nM Texas Red labeled SRC2-2 in protein buffer (20mM Tris hydrochloride, pH 7.4, 100mM NaCl, 10% glycerol, 1mM EDTA, 0.01% NP-40, 1mM DTT, 1uM T3 and 4% DMSO) was dispensed into black solid 384-well plates (Costar 3710) using a Biomek FX (Beckman Coulter) liquid handling system. Following transfer of 260 nL compound (ranging from 7 nM to 130 uM), the plates were incubated 3 hr at ambient temperature. The plates were read by an Envision (Perkin Elmer) to detect fluorescence polarization of SRC2 Texas Red (555 nm excitation and 632 nm emission). Arnold, L. A.; Estebanez-Perpina, E.; Togashi, M.; Shelat, A.; Ocasio, C. A.; McReynolds, A. C.; Nguyen, P.; Baxter, J. D.; Fletterick, R. J.; Webb, P.; Guy, R. K. A high-throughput screening method to identify small molecule inhibitors of thyroid hormone receptor coactivator binding. Sci STKE 2006, p 13.

Compound | Potency | outcome
CC1CCN(C(=O)COC(=O)c2ccc(S(C)(=O)=O)c([N+](=O)[O-])c2)CC1 | 9.8 µM (active) | –
O=C(COC(=O)c1cccc([N+](=O)[O-])c1Cl)NC1C2CC3CC(C2)CC1C3 (stereo not given) | – | inactive
CCN1CCN(C(=O)COC(=O)c2ccc(S(C)(=O)=O)c([N+](=O)[O-])c2)CC1C (stereo not given) | – | inactive
O=C(COC(=O)c1cccc([N+](=O)[O-])c1)NC1C2CC3CC(C2)CC1C3 (stereo not given) | – | inactive
CS(=O)(=O)c1ccc(C(=O)OCC(=O)NC(=O)NC2CCCCC2)cc1[N+](=O)[O-] | 19.1 µM (active) | –
CS(=O)(=O)c1ccc(C(=O)OCC(=O)N2CCN(c3ccccc3)CC2)cc1[N+](=O)[O-] | 24.7 µM (active) | –
CC1CCCCN1C(=O)COC(=O)c1ccc(S(C)(=O)=O)c([N+](=O)[O-])c1 (stereo not given) | 11.5 µM (active) | –
Cc1ccccc1NC(=O)COC(=O)c1ccc(S(C)(=O)=O)c([N+](=O)[O-])c1 | – | inactive
O=C(COC(=O)c1ccc(C(F)(F)F)cc1)NC(=O)C1CCCCC1 | – | inactive
CS(=O)(=O)c1ccc(C(=O)OCC(=O)N2CC(=O)Nc3ccccc32)cc1[N+](=O)[O-] | 3.8 µM (active) | –
CS(=O)(=O)c1ccc(C(=O)OCC(=O)N2CCc3ccccc32)cc1[N+](=O)[O-] | 51.8 µM (active) | –
CCN(CC)C(=O)COC(=O)c1ccc(S(C)(=O)=O)c([N+](=O)[O-])c1 | 41.3 µM (active) | –
CS(=O)(=O)c1ccc(C(=O)OCC(=O)N2CCN(Cc3ccccc3)CC2)cc1[N+](=O)[O-] | 15.3 µM (active) | –
CC(=O)Nc1cccc(C(=O)OCC(=O)NC(=O)C2CCCCC2)c1 | – | inactive
CS(=O)(=O)c1ccc(-c2nc(C(=O)NC3C4CC5CC(C4)CC3C5)cs2)cc1[N+](=O)[O-] (stereo not given) | 10.1 µM (active) | –
N#Cc1ncc(C(=O)OCC(=O)NC2C3CC4CC(C3)CC2C4)cn1 (stereo not given) | – | inactive
C[S+](=O)([O-])c1ccc(C(=O)OCC(=O)N2CCNC(=O)C2)cc1[N+](=O)[O-] | – | inactive
CS(=O)(=O)c1ccc(C(=O)OCC(=O)N2CCN(C3CCCCC3)CC2)cc1[N+](=O)[O-] | 16.1 µM (active) | –
Cc1ccc(F)cc1NC(=O)COC(=O)c1ccc(S(C)(=O)=O)c([N+](=O)[O-])c1 | – | inactive
C#CCNC(=O)COC(=O)c1ccc(S(C)(=O)=O)c([N+](=O)[O-])c1 | – | inactive
Cc1nc(-c2ccc(S(C)(=O)=O)c([N+](=O)[O-])c2)sc1C(=O)NC1C2CC3CC(C2)CC1C3 (stereo not given) | 4 µM (active) | –
Cn1cccc1C(=O)NC(=O)COC(=O)c1ccc(S(C)(=O)=O)c([N+](=O)[O-])c1 | 38.4 µM (active) | –
CCc1nc(-c2ccc(S(C)(=O)=O)c([N+](=O)[O-])c2)sc1C(=O)NC1C2CC3CC(C2)CC1C3 (stereo not given) | 3 µM (active) | –
C#CC1(NC(=O)COC(=O)c2ccc(S(C)(=O)=O)c([N+](=O)[O-])c2)CCCCC1 | 9.2 µM (active) | –
CN1CCN(C(=O)COC(=O)c2ccc(S(C)(=O)=O)c([N+](=O)[O-])c2)CC1 | – | inactive
